# Results from PubChem BioAssay (EPA / NIEHS).
# Inconclusive results are not listed. Calls of active or inactive are those of the source. The calls were made as follows: active = hit-call score of the fitted dose curve at least 0.9, where 1 is the maximum; inconclusive = response in the unintended direction; inactive = score below 0.9.
# Tested on: guinea pig Atrionatriuretic Peptide Receptor A (ANPA), gene 100135578
# Test: NVS_GPCR_gANPA: NovaScreen (NVS) G Protein-Coupled Receptor Assay for guinea pig Atrionatriuretic Peptide Receptor A (ANPA) (AID 2283291)
# Procedure: NVS_GPCR_gANPA is a biochemical, single-readout assay that uses extracted gene-proteins from Guinea pig cerebellar membranes in a tissue-based cell-free assay. Measurements were taken 1 hour after chemical dosing in a 96-well plate.NVS_GPCR_gANPA is one of one assay component(s) measured or calculated from the NVS_GPCR_gANPA assay. It is designed to make measurements of radioligand binding, a form of binding reporter, as detected with scintillation counting signals by Filter-based radiodetection technology.Data from the assay component NVS_GPCR_gANPA was analyzed into 1 assay endpoint. This assay endpoint, NVS_GPCR_gANPA, was analyzed in the positive analysis fitting direction relative to DMSO as the negative control and baseline of activity. Using a type of binding reporter, loss-of-signal activity can be used to understand changes in the binding as they relate to the gene Nppa. Furthermore, this assay endpoint can be referred to as a primary readout, because the performed assay has only produced 1 assay endpoint. To generalize the intended target to other relatable targets, this assay endpoint is annotated to the lyase intended target family, where the subfamily is guanylyl cyclase.
# Binding assays used specific radioligands (tritiated, iodinated) with non-radioactive competitive displacement ligands in agonist or antagonist protocols (as indicated) and various reference compounds and inhibitors to titrate specific binding to receptors and transporters. Most enzyme assays (CYPs, kinases, phosphatases, proteases, HDACs) used recombinant protein and specific substrates (fluorescence mostly, some colorimetric and radioactive) and inhibitors, followed by a biochemical separation of substrate and product. All assays for the biochemical HTS were initially run in duplicate at a single concentration (10 uM for CYP450 assays and 25 uM for all others). Assay-chemical combinations meeting a pre-defined threshold (e.g., 30% inhibition and other criteria defined below) were then run in singleton concentration-response format with maximum concentration of 20 uM for CYPs and 50 uM for all others. Each assay was run with positive and negative controls, and concurrent controls on every plate. The follow-up (secondary) screen tested active chemical-pairs in concentration series, as well as a few additional assays not tested in the primary screen, some selected negative inactives, and several cases re-run in the concentration series for confirmatory purposes.
SMILES,AC50,outcome
CN(C[C@@H](CC[N+]12CCC(C3CCCCC3)(CC1)CC2)c1ccc(Cl)c(Cl)c1)C(=O)c1cc(C(F)(F)F)cc(C(F)(F)F)c1,42.3 µM (active),–
CCCCCCCCCCCCCCCCO,–,inactive
Oc1ccc2c(c1)OC[C@@H](N1CCC(O)(c3ccc(F)cc3)CC1)[C@H]2O,–,inactive
CCc1cccc(CC)c1N,–,inactive
O=C(OCCCCCCOC(=O)c1ccccc1)c1ccccc1,–,inactive
COCc1nnc(-c2ccc[n+]([O-])c2)n1-c1c(Cl)c(Cl)cc2[nH]c(=O)c(=O)[nH]c12,–,inactive
CCCCCCC(C)OC(=O)COc1nc(F)c(Cl)c(N)c1Cl (stereo not given),–,inactive
Cc1cc(C)c(O)c(C)c1,–,inactive
COCC(C)O (stereo not given),–,inactive
CCCCCCCCCC,–,inactive
CC(C)(C)c1ccccc1,–,inactive
CC(=O)c1ccccc1,–,inactive
Clc1cc(Cl)c(Cl)cc1Cl,–,inactive
CC(C)(c1cc(Br)c(O)c(Br)c1)c1cc(Br)c(O)c(Br)c1,–,inactive
Cc1nccn1-c1ccc(Sc2cccc(C3(C(N)=O)CCOCC3)c2)cc1,–,inactive
